Screens deposited in PubChem BioAssay by National Center for Advancing Translational Sciences (NCATS).
TexasRed fluor: alters Texas Red total fluorescence, flagging assay interference; Potency, µM (titrated, usually from 106 µM); 280,000 tested, 0.29% active; TRb/SRC2 Texas Red total fluorescence interference; active means well fitted curve in either direction with a large enough effect; inconclusive means small, poorly fitted or top-dose-only effect
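Human TRβ ligand-binding domain (0.6 uM) and Texas Red SRC2 peptide (20 nM) in Tris buffer with 1 uM T3 and 5% DMSO were incubated with pinned compound for 5 hr at ambient temperature. Total fluorescence was computed as S + 2P (555/632 nm).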
Tau fibril FP: tau fibrillization inhibition (FP); K18 P301L tau heparin fibrillization, Alexa594 FP, 6 h; Potency, µM (doses to about 57.7 µM), most hits filed as inhibitors; 280,000 tested, 0.39% active; further: nearly all actives have a fitted effect of over 55% in size
Target sequence (P10636 561-689 P618L limits assumed): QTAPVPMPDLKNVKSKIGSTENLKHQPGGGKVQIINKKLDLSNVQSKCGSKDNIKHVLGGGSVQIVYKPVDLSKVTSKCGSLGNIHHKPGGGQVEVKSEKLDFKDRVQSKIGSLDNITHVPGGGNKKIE
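Human K18 P301L fragment (15 uM unlabeled plus 0.24 uM Alexa 594-labeled) in 100 mM sodium acetate pH 7 with compound, aggregation induced by 20 uM heparin for 6 hr at 37 C. ThT (30 uM) added for 1 hr, then Alexa 594 FP read.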
TRb-SRC2 inh: inhibitors of human thyroid hormone receptor beta-SRC2 interaction. P10828. TRbeta-SRC2 peptide binding, fluorescence polarization; receptor liganded with 1 µM T3. Potency, µM (series often up to 106 µM), actives largely listed as inhibitors. 280,000 tested, 0.065% active; further: nearly all actives have a fitted effect of over 50% in size
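Human TRb ligand-binding domain (0.6 uM) is mixed with 20 nM Texas Red SRC2 peptide and 1 uM T3; after compound addition and 5 hr at ambient temperature, polarization is measured and normalized to unbound and bound controls.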
Tau fibril ThT: blocks human tau fibril formation measured by thioflavin T. AID 1460. Potency, µM (doses to about 57.4 µM), most hits filed as inhibitors. recombinant tau K18 P301L, heparin-induced fibrillization, ThT fluorescence. 270,000 tested, 2.1% active; further: nearly all actives have a fitted effect of over 55% in size
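Aggregation was driven by heparin (20 uM final) acting on recombinant tau […] bearing P301L in 100 mM sodium acetate pH 7; fibrils were detected with Thioflavin T.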
PNC assembly inh: perinucleolar compartment assembly inhibition | 140,000 tested, 3.1% active | activity change (PNC), negative = inhibition, % at 10 µM | PC3M PTB-GFP, PNC prevalence imaging, 16 h; stronger effect = lower value;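 active means readout at or below -70, meaning at least 70% loss of cells showing the perinucleolar compartment, a nuclear body marking cancer cells; inconclusive means readout between -30 and a set limit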
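Read-out is percentage of cells bearing a perinucleolar compartment, from automated 20x imaging of fixed, Hoechst-stained PC3M PTB-GFP cells. Cells were seeded 4 h, then exposed 16 h to compound (23 nl of library stock) in duplicate plates.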
Tau fluor cs: counter-screen for tau fibril formation inhibitors; tau K18 P301L Alexa594 fluorescence, heparin fibrillization; Potency, µM (titrated, usually from 57.7 µM); 280,000 tested, 0.93% active; further: nearly all actives have a fitted effect of over 55% in size
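Human tau K18 P301L (15 uM unlabeled, 0.24 uM Alexa 594-labeled) in 100 mM sodium acetate pH 7 with 20 uM heparin, 6 hr at 37 C. ThT 30 uM added, 1 hr ambient; Alexa 594 FP and total fluorescence read at 555/632 nm.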
Numbers stand for hits; - = inactive; ? = inconclusive; . = no result given; ! = not confirmed by another sample; [ ] = dose if it differs, or a comment. An excerpt weighted towards active compounds, which were near 4.6% of everything screened. Unless noted, the call rests on the fitted dose curve; in most records, active means well fitted curve in the direction sought with a large enough effect; inconclusive means small, poorly fitted or top-dose-only effect, or another doubt; inactive means no such curve, though single readings can be large; an effect the other way counts as inactive or inconclusive.

SMILES	TexasRed fluor	Tau fibril FP	TRb-SRC2 inh	Tau fibril ThT	PNC assembly inh	Tau fluor cs
O=C(NCc1cccnc1)C1c2ccccc2C(=O)N1C1CCCCCCC1 (stereo not given)	-	-	-	-	-	-
O=C(CNC(=O)c1ccc(Cl)cc1)OCc1cc(=O)n2ccsc2n1	-	-	-	-	.	-
Cc1ccccc1OCC(=O)Nc1sc2c(c1C#N)CCC2	-	-	-	-	?	-
CCCC(=O)N1c2ccccc2C(=C2SC(C(=O)OC)=C(C(=O)OC)S2)C(=S)C1(C)C	-	?	-	2.2µM	-	?
OCc1nc2ccccc2n1CCCOc1ccccc1	-	-	-	-	?	-
O=S(=O)(NCCCc1ccccc1)c1ccccc1	-	-	-	-	-	-
Cc1cc(C)nc(SCc2nnc(SCC(=O)Nc3nccs3)n2Cc2ccco2)n1	-	-	-	-	?	-
CCc1cccc(NC(=O)C2CCCN2S(=O)(=O)c2ccc3nc(-c4ccccc4)[nH]c3c2)c1 (stereo not given)	-	31.6µM	-	-	.	14.1µM[quencher]
COCCN1C(=O)c2ccc(C(=O)NCc3cccnc3)cc2C1=O	-	-	-	-	-	-
Cc1ccc(Nc2cc(C)nc(-c3ccccc3O)n2)cc1	-	?	-	?	-	8.9µM[quencher]
COc1cc(C2c3c(oc4ccccc4c3=O)C(=O)N2c2ccccn2)cc(OC)c1OC (stereo not given)	0.04µM[quencher]	-	-	-	.	-
Fc1cccc2sc(Nc3nnc(-c4ccco4)o3)nc12	-	-	-	13µM	-	-
O=c1c2c(nc3nc(COc4ccccc4)[nH]n13)CCC2	-	-	-	-	-110	-
Cc1cccc2cc(CN(CC3CCCO3)C(=S)NCc3ccco3)c(=O)[nH]c12 (stereo not given)	-	-	-	-	-	-
CC(C)=CC(=O)Nc1nnc(C)s1	-	-	-	-	-108	-
Cc1cc(C)c2[nH]c(=O)c(CN(CC3CCCO3)C(=S)NCc3ccco3)cc2c1 (stereo not given)	-	-	-	-	-82	-
CNC(=O)c1c(NC(=O)/C=C/c2ccccc2)sc2c1CCC2	-	-	-	14µM	.	?
CC(C)Cc1nc2oc3c(NCC4CCCO4)ncnc3c2c2c1CCC2 (stereo not given)	-	-	-	-	-100	-
Cc1ccc2occ(CC(=O)N(Cc3ccc(Cl)cc3)Cc3ccco3)c2c1	0.35µM[quencher]	-	?	?	.	-
COCCNC(=O)c1ccccc1NC(=O)c1ccccc1N(C)S(=O)(=O)c1ccccc1	-	-	-	-	-	-
CCOC(=O)c1c(C)[nH]c(C(=O)OCC(=O)c2c(N)n(C)c(=O)n(C)c2=O)c1C	-	-	-	-	.	-
CCCCCSc1nc2c(c(=O)[nH]c(=O)n2C)n1C	-	-	-	-	-	-
Cc1[nH]c2ccccc2c1C(=O)COC(=O)CCS(=O)(=O)c1ccccc1Cl	-	-	-	-	-	-
Cc1ccc(C(=O)[C@@H]2[C@H]3C4COC(O4)C(=O)[C@@H]3[C@H]3C=Cc4ccccc4N32)cc1 (stereo not given in full)	-	?	-	22µM	.	?
CCc1ccc(NC2CC(=O)N(CCc3ccc(OC)c(OC)c3)C2=O)cc1 (stereo not given)	-	-	-	-	.	-
SMILES	TexasRed fluor	Tau fibril FP	TRb-SRC2 inh	Tau fibril ThT	PNC assembly inh	Tau fluor cs
COc1cc(/C=C(/C#N)c2nc3ccccc3[nH]2)ccc1Oc1ncccc1[N+](=O)[O-]	-	-	-	?	-	?
CC(C)c1ccc(NC(=O)c2cc(S(=O)(=O)NCC3COc4ccccc4O3)ccc2F)cc1 (stereo not given)	-	?	-	-	-113	?
Oc1c(C=Nc2ccccc2Cl)[nH]c2ccccc12	-	?	-	40µM	.	?
CCOc1ccc2c(c1)sc(N)[n+]2Cc1cc(C)cc2cccnc12	-	-	-	-	-85	-
O=[N+]([O-])c1ccc(N=Cc2sc3ccccc3c2O)cc1	-	-	-	0.71µM	-	-
O=c1c2c3c(sc2[nH]c(=S)n1Cc1ccco1)CCC3	-	-	-	?	.	-
COc1cc(C(CCN2CCCC2)c2c(OC)cc(OC)c3c(-c4ccccc4)cc(=O)oc23)cc(OC)c1OC (stereo not given)	-	-	-	?	.	-
CCOC(=O)c1cnc(SC2CC(=O)N(c3ccc(OC)c(OC)c3)C2=O)nc1N (stereo not given)	-	-	-	-	-	-
